# POLB inh: qHTS Assay for Inhibitors of DNA Polymerase Beta. P06746. Pol beta primer extension/strand displacement, fluorescence kinetic. Potency, µM (top dose mostly 114 µM), for the others: at the top dose activity change, negative = inhibition, actives largely listed as inhibitors. actives 1.3% (n = 340,000). AID 485314, 2010; also: % is scaled to controls: 0 for no effect and ±100 for the full control effect
#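 Pol beta (10 nM) was preincubated with compound for 15 min at room temperature. The reaction was then started with 50 nM substrate and read immediately and after a further 10 min at room temperature.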
# Pol kappa inh-1: qHTS for Inhibitors of Polymerase Kappa | Potency, µM (series often up to 107 µM), for inactives: top-dose activity, negative = inhibition, usual class: inhibitors | AID 588579, 2011 | DNA polymerase kappa (Homo sapiens), Q9UBT6 | actives 0.53% (n = 400,000) | purified Pol kappa, fluorescent DNA synthesis assay, 10 min; also: % is scaled to controls: 0 for no effect and ±100 for the full control effect
#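 10 nM Pol kappa was preincubated with compounds for 15 min at room temperature. Reaction started with 50 nM (final) substrate. Fluorescence read kinetically at 0 and 10 min.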
# WRN inhibitor: qHTS for Inhibitors of WRN Helicase | actives 0.46% (n = 360,000) | WRN helicase unwinding, fluorescent forked duplex, kinetic | Potency, µM (highest dose often 114 µM), for the others: at the highest dose activity change, negative = inhibition, hits mostly inhibitors; also: % is scaled to controls: 0 for no effect and ±100 for the full control effect; nearly all actives have a fitted effect of over 55% in size
#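 Enzyme (20 nM final) and test compound sit together 15 min at room temperature before substrate addition. Substrate is a single-forked duplex oligonucleotide (100 nM) labelled with fluorophore and quencher, with 2 mM ATP; helicase unwinding raises red fluorescence, read kinetically.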
# Pol eta inh-1: qHTS for Inhibitors of Polymerase Eta; recombinant Pol eta, fluorescent DNA replication assay; AID 588591, 2011; Potency, µM (series often up to 114 µM), without a hit: top-dose activity change, negative = inhibition, actives largely listed as inhibitors; actives 1.2% (n = 390,000); also: % is scaled to controls: 0 for no effect and ±100 for the full control effect
#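 Pol eta at 10 nM preincubated with compounds 15 min at room temperature; reaction started with fluorescent substrate (50 nM final) and read kinetically at 0 and 10 min.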
# FEN1 inh: qHTS Assay for the Inhibitors of Human Flap endonuclease 1 (FEN1) | P39748 | actives 0.35% (n = 390,000) | Recombinant FEN1 flap cleavage, fluorescence, 15 min | Potency, µM (highest dose often 114 µM), for the others: top-dose activity change, negative = inhibition, usual class: inhibitors | AID 588795, 2011; also: % is scaled to controls: 0 for no effect and ±100 for the full control effect; nearly all actives have a fitted effect of over 65% in size
#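 Steps: FEN1 (10 nM) dispensed; compound added by pin tool; 15 min at room temperature; substrate added to 50 nM final; reads at 0 min and 15 min; data normalized and fitted (four-parameter Hill).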
# Pol iota inh: qHTS for Inhibitors of Polymerase Iota | DNA polymerase iota (Homo sapiens), Q9UNA4 | Pol iota fluorescent replication assay, 10 min | Potency, µM (top dose mostly 115 µM), inactives show at the top dose activity, negative = inhibition, hits mostly inhibitors | actives 1% (n = 390,000) | AID 588590, 2011
# Target sequence (Q9UNA4 whole entry, looked up): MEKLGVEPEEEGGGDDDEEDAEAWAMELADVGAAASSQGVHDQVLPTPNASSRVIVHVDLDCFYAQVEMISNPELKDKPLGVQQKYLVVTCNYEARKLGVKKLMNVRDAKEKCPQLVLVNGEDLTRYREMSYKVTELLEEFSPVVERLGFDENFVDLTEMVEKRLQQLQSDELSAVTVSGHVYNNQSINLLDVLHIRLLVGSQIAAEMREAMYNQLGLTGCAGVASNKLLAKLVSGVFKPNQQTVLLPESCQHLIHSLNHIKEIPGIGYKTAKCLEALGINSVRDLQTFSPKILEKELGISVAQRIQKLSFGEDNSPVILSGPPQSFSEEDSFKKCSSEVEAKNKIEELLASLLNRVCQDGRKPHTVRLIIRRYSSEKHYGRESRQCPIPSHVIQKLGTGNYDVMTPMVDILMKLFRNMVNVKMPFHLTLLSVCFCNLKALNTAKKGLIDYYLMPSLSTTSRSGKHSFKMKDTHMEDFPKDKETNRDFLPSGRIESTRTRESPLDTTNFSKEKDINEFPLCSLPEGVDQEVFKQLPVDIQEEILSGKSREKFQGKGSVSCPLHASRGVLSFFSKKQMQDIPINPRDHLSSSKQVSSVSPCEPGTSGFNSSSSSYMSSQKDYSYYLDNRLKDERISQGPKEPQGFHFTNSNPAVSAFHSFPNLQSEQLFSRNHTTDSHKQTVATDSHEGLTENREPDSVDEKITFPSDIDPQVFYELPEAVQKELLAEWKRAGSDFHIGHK
#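 Fluorescent replication assay read twice, at 0 min and 10 min after adding 50 nM (final) substrate. Enzyme (10 nM) and compounds were first incubated 15 min at room temperature; enzyme-free buffer wells were negative controls.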
# Pol kappa inh-2: qHTS for Inhibitors of Polymerase Kappa: Confirmatory Assay for Cherry-picked Compounds; actives 76% (n = 920); AID 720501, 2013; shares compounds with Pol eta inh-1; Potency, µM, usual class: inhibitors; purified Pol-kappa, fluorescent strand-displacement substrate
# Pol eta inh-2: qHTS for Inhibitors of Polymerase Eta: Confirmatory Assay for Cherry-picked Compounds; shares compounds with Pol eta inh-1; Pol eta primer extension, TAMRA/BHQ fluorescence, 10 min; Potency, µM, usual class: inhibitors; actives 64% (n = 2,600)
# Starred values were filed as active, the others as inactive; ? = inconclusive; · = no result shown; [ ] = remark or other dose. The list is not random: actives were taken first. Their share in the collection is about 2.4%. Calls follow the shape of the dose curve; as a rule, active = well fitted curve in the direction sought with a large enough effect; inconclusive = small, poorly fitted or top-dose-only effect, or another doubt; inactive = no such curve, though single readings can be large; an effect the other way counts as inactive or inconclusive. Potency is read from the fitted curve at half-maximal effect.
SMILES,POLB inh,Pol kappa inh-1,WRN inhibitor,Pol eta inh-1,FEN1 inh,Pol iota inh,Pol kappa inh-2,others
COc1ccccc1Nc1c2ccccc2nc2ccccc12,?,-21%,-20%,-22%,?,113%,·,
CN(C)C(=O)CCc1nc2sc3c(c2c(=O)[nH]1)CCCC3,-1%,-5%,-7%,-15%,-1%,-7%,·,
Cc1sc2nc(SCC(=O)NCc3ccco3)n(C)c(=O)c2c1C,27%,-5%,-8%[57.1 µM],?,-10%,?,·,
COc1ccc(NC(=O)C2CCCN2S(=O)(=O)c2ccc3nc(-c4ccccc4)[nH]c3c2)cc1 (centres undefined),-6%,2%,·,0%,27%,-7%,·,
C=CCOCCN1C(=O)C2C3C=CC(C2C1=O)C1C2C(=O)N(CCOCC=C)C(=O)C2C31 (centres undefined),?,?,?,20µM*,-5%,28µM*,·,Pol eta inh-2=67*
Cn1c(O)c(C2=c3ccccc3=NC2=O)[nH]c1=S,-2%,-5%,-11%,-16%,0%,4%,·,
COc1ccc(-n2c(C)cc(/C=C3\C(=N)N4N=C(CC(=O)N5CCOCC5)SC4=NC3=O)c2C)c(OC)c1,?,?,-23%,40µM*,7%,45µM*,·,Pol eta inh-2=?
CCOc1ccc(/C=N/NC(=O)c2cc3c(OC)cc(OC)cc3[nH]2)cc1OC,?,-8%,-26%,?,?,24%,·,
O=C(O)c1cccc(N2CCCC2=O)c1,0%,7%,-1%,-8%,0%,?,·,
NS(=O)(=O)c1ccc(CCNC(=O)CSc2ccsc2[N+](=O)[O-])cc1,-1%,?,-8%[11.6 µM],22µM*,0%,?,·,Pol eta inh-2=?
Cc1cccc(N2CCN(C(=O)CN3CCSc4ccccc43)CC2C)c1 (centres undefined),-3%,-13%[60.1 µM],·,-22%,-15%,16%,·,
O=c1oc2ccc(Br)cc2cc1-c1nc2c(s1)CCc1ccccc1-2,·,-4%,·,·,9%,15%,·,
Cc1nc2ccc(-c3nc4ccc(N)cc4[nH]3)cc2[nH]1,13µM*,50µM*,?,?,35µM*,18µM*,?,
CCOC(=O)C1=C(CSc2nc3c(cc2C#N)CN(C)CC3)OC(N)=C(C#N)C1c1ccc(Cl)cc1 (centres undefined),19%,?,?,?,-9%,?,·,

# Screening results: PubChem, National Center for Advancing Translational Sciences (NCATS)
